We go through 48 compounds from PubChem BioAssay AID651815 (National Center for Advancing Translational Sciences (NCATS), 2012).

The whole screen tested about 2,100 compounds, of which about 1,100 (52%) were called active. About 29% were inconclusive and are not listed. So high a share suggests a set chosen from earlier hits. Some of the results follow. A number with no mark means an inactive call. Calls come from the whole dose curve; as a rule, active = well fitted inhibition curve with a large enough effect; inconclusive = small, poorly fitted or top-dose-only effect; inactive = no such curve, though single readings can be large or run the other way.
% is set by controls: 0 for no effect and ±100 for the full control effect; potency is the fitted concentration of half-maximal effect.

Chain of DNA dC->dU-editing enzyme APOBEC-3F (Homo sapiens) (Q8IUX4 whole entry, looked up): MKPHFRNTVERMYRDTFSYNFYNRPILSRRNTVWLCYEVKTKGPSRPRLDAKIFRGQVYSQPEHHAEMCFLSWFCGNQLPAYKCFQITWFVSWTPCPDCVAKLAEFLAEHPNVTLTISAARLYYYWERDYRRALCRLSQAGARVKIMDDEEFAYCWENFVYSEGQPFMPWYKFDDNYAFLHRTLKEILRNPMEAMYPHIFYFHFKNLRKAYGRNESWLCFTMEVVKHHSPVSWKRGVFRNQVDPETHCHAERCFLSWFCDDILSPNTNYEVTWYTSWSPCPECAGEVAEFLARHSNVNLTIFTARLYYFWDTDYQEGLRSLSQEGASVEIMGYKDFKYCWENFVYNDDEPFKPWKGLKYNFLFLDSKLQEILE

This experiment deals with DNA dC->dU-editing enzyme APOBEC-3F (Homo sapiens) (UniProt Q8IUX4). Briefly: qHTS for inhibitors of Vif-A3F interactions: Cherry picks counterscreen. Note: nearly all actives have a fitted effect of over 65% in size. To be noted: HeLa A3F-eYFP/Vif cells, eYFP fluorescence, 24 h; series mostly up to 46.1 µM; activity, negative = inhibitor: at the top concentration. The gist of the method:
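HeLa cells stably expressing A3F-eYFP and Vif, cultured overnight, then treated 24 h at 37 degrees C with compounds at several concentrations; yellow fluorescence (488 nm Ex/500-530 nm Em) imaged on Acumen; MG132 positive control.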
On the technique in general: qHTS replaces the single test concentration by a dilution series.
As for `Cc1cccc(CSc2nc(-c3cccs3)ccc2C#N)c1`, the “activity, negative = inhibitor” value was -24.3%.
Same read-out and setting: next, `CCC(=Nc1ccccc1O)C1=C(O)CC(c2ccccc2)CC1=O` (stereo not drawn): -15.7% [at 36.9 µM].
Consider `COCc1ccc(O)c2ncccc12`, for which the “activity, negative = inhibitor” value is -0.742% [at 36.9 µM].
For the compound `COc1ccc2c(Cl)c(C(=O)N/N=C3\CCCC(=O)C3)sc2c1`, the Potency is 17.7 µM (active).
On the same count and under the same terms, next, `COc1ccc(-n2c(O)c(/C=N/NS(=O)(=O)c3cccc([N+](=O)[O-])c3)c3ccccc3c2=O)cc1OC`: 14 µM (active).
Consider `N#Cc1cccc(NC(=O)CSc2ccc3c4c(cccc24)C(=O)c2ccccc2-3)c1`, for which the Potency is 11.6 µM (active).
`CC(=O)Nc1cccc(-c2ccnc3c2CC(C(=O)NCc2cccs2)O3)c1` (stereo not drawn): the Potency is 5.59 µM (active).
As for `Cn1cccc1/C=C1\SC(=Nc2cccc(O)c2)NC1=O`, the Potency was 17.7 µM (active).
Consider `NC(=S)N/N=C/c1ccccc1OC(=O)/C=C/c1ccccc1`, for which the “activity, negative = inhibitor” value is 6.59%.
Turning to `Cc1ccc(NC(=O)C(=Cc2ccc(C(=O)O)cc2)C(=O)Nc2ccc(C)cc2C)c(C)c1`, the Potency is 3.53 µM (active).
As for `O=C(CC1CC2CCC1C2)Nc1nc(-c2ccccn2)cs1` (stereo not drawn), the “activity, negative = inhibitor” value is 17.2%.
In the case of `Cc1c(N=C2N=C(NC(=O)c3cccs3)c3ccccc32)c(=O)n(-c2ccccc2)n1C`, the Potency is 14 µM (active).
The same measure, in the same setting: next, `COc1cc(C2c3cc4c(cc3OC(C)(N3CCCC3)C2C)OCO4)cc(OC)c1OC` (stereo not drawn): 1.25 µM (active).
Turning to `O=C(NCC1CCCO1)c1nn2c(C(F)(F)F)cc(-c3cc(Br)cs3)nc2c1Br` (stereo not drawn), the Potency is 11.6 µM (active).
Regarding `CCOc1cc(/C=C(/C#N)C(=O)Nc2ccc(O)cc2)cc(Br)c1O`, the Potency was 15.8 µM (active).
On to `CCCSc1nnc(N2C(=O)C(O)=C(C(=O)c3ccco3)C2c2ccccc2F)s1` (stereo not drawn), for which the “activity, negative = inhibitor” value was 0.34%.
For the compound `CCOC(=O)c1c(-c2ccc(OC)cc2)csc1/N=C/C1=C(O)CCCC1=O`, the “activity, negative = inhibitor” value is -3.87%.
Take `CCN(CC)c1ccc2cc(-c3nc4ccccc4n3C)c(=O)oc2c1`: the Potency is 7.31 µM (active).
Take `COc1ccc(COc2cc(-c3cccc(OC)c3)nc3ccc(NC(=O)c4ccc(OC)cc4)cc23)cc1`: the Potency was 6.27 µM (active).
Still for that read-out and setting: next, `Nc1c(C(=O)Nc2ccc(F)cc2)sc2nc(-c3cccs3)cc(C(F)(F)F)c12`: 2.91 µM (active); `N#Cc1c(-c2ccc(F)cc2)c(-c2ccc(F)cc2)nn(CCO)c1=O`: 4.44 µM (active); `CCCSc1ncc(Cl)c(C(=O)Nc2sc3c(c2C(N)=O)CCCC3)n1`: 18.4 µM (active).
In the case of `CN1CCc2c(sc(NC(=O)CSc3ccc(F)cc3)c2-c2nc3ccccc3s2)C1`, the Potency was 14.6 µM (active).
As to `c1ccc2[nH]c(NN=C3CCCCCC3)nc2c1`, the “activity, negative = inhibitor” value was -14.5%.
`CC(C)C1C(=O)N(Cc2cn(CCC3OCCCO3)nn2)CCS(=O)(=O)N1Cc1ccc(-c2cccc(CO)c2)cc1` (stereo not drawn): the “activity, negative = inhibitor” value is -8.31% [at 36.9 µM].
Turning to `CCOc1cc(C(=O)NN=C2CCCC2)cc(OCC)c1OCC`, the “activity, negative = inhibitor” value is 4.99% [at 36.9 µM].
With `Cc1c(NC(=O)c2csc3c2CCCC3)c(=O)n(-c2ccccc2)n1C`, the “activity, negative = inhibitor” value is 9.75%.
The same measure, in the same setting: the result for `CC1=C(n2nnc3ccccc32)C(c2ccccc2)C(C#N)=C(N)O1` (stereo not drawn) reads -24.2%; that for `O=C(CSc1n[nH]c(-c2ccccn2)n1)Nc1ccc(Cl)cc1`, 28.8%.
For the compound `COC(=O)c1c(-c2cccnc2)csc1NC(=O)c1ccc2c(c1)OCO2`, the “activity, negative = inhibitor” value was -20.7%.
On to `C=CCN1C(=O)c2ccc(C(=O)N(CC(C)C)c3c(N)n(CCCC)c(=O)[nH]c3=O)cc2C1=O`, for which the “activity, negative = inhibitor” value is -17.4% [at 36.9 µM].
On to `COc1ccccc1NS(=O)(=O)c1cc([N+](=O)[O-])ccc1N/N=C/c1sc(N2CCOCC2)nc1-c1ccccc1`, for which the Potency is 1.46 µM (active).
For `COc1cc(OC)c(C2Nc3cccc4cccc(c34)N2)c(OC)c1`, the “activity, negative = inhibitor” value was -0.514%.
As for `O=C1COc2ccc(C(=O)CSc3nc4ccccc4c(=O)n3-c3ccc(Cl)c(Cl)c3)cc2N1`, the Potency was 23.1 µM (active).
Same read-out and setting: next, `CCCCOc1ccc(-c2cc(C(F)(F)F)c(C#N)c(SCC(=O)O)n2)cc1`: 18.4 µM (active).
Consider `Cc1ccc(C2=NN(S(=O)(=O)c3ccccc3)C(c3ccccc3O)C2)cc1` (stereo not drawn), for which the Potency is 18.4 µM (active).
In the case of `COc1cc(/C=C2/CCC/C(=C\c3cc(O)c(OC)c(Cl)c3)C2=O)cc(Cl)c1O`, the Potency is 13 µM (active).
Take `CC(=O)Nc1ccc(S(=O)(=O)Nc2nc3ccccc3nc2Sc2nncn2C)cc1`: the Potency was 16.4 µM (active).
For the compound `COc1ccc(S(=O)(=O)Nc2cccc(-c3ccc4nncn4n3)c2)cc1F`, the Potency is 1.98 µM (active).
On to `CCOc1cccc(-n2nnnc2-c2ccc(OC)cc2)c1`, for which the Potency was 4.44 µM (active).
On the same count and under the same terms, next, `CCN(CC)c1ccc(/C=C/c2cc(-c3ccccc3)c3ccccc3n2)cc1`: 7.04 µM (active).
Regarding `Cc1c(C(=O)C(=O)N2CC=C(c3ccccc3)CC2)c2ccccc2n1C`, the Potency is 2.5 µM (active).
For the compound `CCS(=O)(=O)N1CCc2cc(C(=O)N3CCN(c4cccc(C(F)(F)F)c4)CC3)ccc21`, the “activity, negative = inhibitor” value is -6.58%.
Regarding `N#CC(C(=O)NCc1ccccc1)c1nc2ccccc2nc1N1CCCC1` (stereo not drawn), the Potency was 3.66 µM (active).
`C[n+]1ccc(/C=C/c2cc[n+](C)c3ccccc23)c2ccccc21`: the “activity, negative = inhibitor” value was 0.363%.
Consider `Cc1ccc(N2C(=O)c3cccc4c(N5CCN(C)CC5)ccc(c34)C2=O)c2cccnc12`, for which the Potency is 14 µM (active).
Consider `COc1ccc(/C=N/NC(=O)c2cc3c(OC)ccc(OC)c3[nH]2)cc1O`, for which the Potency was 4.44 µM (active).
Regarding `N#C/C(=C/c1ccc(N2CCOCC2)o1)C(=O)NC1CCCCC1`, the Potency is 18.4 µM (active).
